# Results: PubChem BioAssay (NCATS)
# Inconclusive results are not listed. The source made the active and inactive calls. Unless noted, the call rests on the fitted dose curve; in most records, active means well fitted inhibition curve with a large enough effect; inconclusive means small, poorly fitted or top-dose-only effect; inactive means no such curve, though single readings can be large or run the other way.
# Experiments:
# [1] = qHTS profiling of the MIPE4 collection as inhibitors of Plasmodium falciparum (3D7) proliferation (AID 743344; call rule not given here;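 further: scaled between DMSO vehicle wells and 0.29 µM artemisinin as full inhibition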); conditions: P. falciparum 3D7 in erythrocytes, SYBR Green DNA fluorescence, 72 h; at 28.5 µM unless noted
# In short: (§1)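 Erythrocytes infected with P. falciparum (0.3% parasitemia, 2.5% hematocrit) incubated with compounds 72 h at 37 C, 5% CO2. Lysis with saponin/Triton buffer containing SYBR Green I, overnight at room temperature in the dark; DNA fluorescence (485/535 nm) normalised to 0.29 uM artemisinin and DMSO.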
# [2] = qHTS profiling of the MIPE4 collection as inhibitors of Plasmodium falciparum (DD2) proliferation (AID 743345; call rule not given here); conditions: P. falciparum Dd2 in erythrocytes, SYBR Green DNA, 72 h; at 28.5 µM unless noted
# In short: as §1
# [3] = qHTS profiling of the MIPE4 collection as inhibitors of Plasmodium falciparum (HB3) proliferation (AID 743347; call rule not given here;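 further: plate controls were DMSO vehicle wells for no effect and artemisinin wells for full effect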); conditions: P. falciparum HB3 in erythrocytes, SYBR Green DNA, 72 h; at 28.5 µM unless noted
# In short: as §1
# [4] = High-throughput drug toxicity screening in the BPDCN cell line Gen2.2 (AID 1224824; call rule not given here;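 further: cells exposed to compounds for 48 h before reading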); conditions: Gen2.2 BPDCN cells; at 45.8 µM (top of the series) unless noted
# In short: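 CellTiter-Glo luminescence read after 48 h compound exposure at 37 C defines viability; percent activity set with DMSO as 100% and bortezomib (9.2 uM final) as 0%. 500 exponentially growing cells per well, RPMI plus 10% FBS.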
# [5] = High-throughput drug toxicity screening in the BPDCN cell line Cal-1 (AID 1224825; call rule not given here); conditions: Cal-1 BPDCN cell viability, qHTS; at 45.8 µM (top of the series) unless noted
# In short: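 Exponentially growing Cal-1 cells, 500 per well in phenol red-free RPMI with 10% FBS, were exposed to compounds for 48 h at 37 °C, 5% CO2. Viability was read by CellTiter-Glo luminescence and normalised to DMSO (100%) and 9.2 uM bortezomib (0%).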
# [6] = qHTS assay for measurement of the activity of small molecule inhibitors on Zika virus induced Caspase-3 activity in human iPSC derived neural progenitor cells (hNPCs) (AID 1224857); further: nearly all actives have a fitted effect of over 65% in size; further: potency means the concentration at half of the fitted maximal effect
# In short: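 Quantitative HTS format: human iPSC neural progenitors, 1 h compound pretreatment, ZIKV 2 FFU/cell for 6 h at 37 C. Percent inhibition derived from luminescent caspase-3/7 signal between uninfected and infected controls.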
# [7] = qHTS assay for measurement of the activity of small molecule inhibitors on Zika virus induced Caspase-3 activity in human astrocytoma cells (AID 1224859); further: potency means the concentration at half of the fitted maximal effect
# In short: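 Readout is luminescence from Caspase-Glo 3/7 added after a 6 h ZIKV infection (2 FFU/cell) of compound-pretreated (1 h) SNB-19 cells; data expressed as % inhibition versus uninfected and infected wells.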
# [8] = qHTS Screen of the MIPE 4.0 Collection Against Ewings Sarcoma (RDES) (AID 1259252); further: nearly all actives have a fitted effect of over 35% in size; further: potency means the concentration at half of the fitted maximal effect
# In short: (§2)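 Compound titrations go onto adherent log-phase cells 4 h after seeding, incubate 48 h at 37C, then CellTiter-Glo luminescence reports viability relative to DMSO and cell-free controls.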
# [9] = qHTS Screen of the MIPE 4.0 Collection Against Ewings Sarcoma (TC71) (AID 1259253); further: nearly all actives have a fitted effect of over 40% in size; further: potency means the concentration at half of the fitted maximal effect
# In short: as §2
# [10] = qHTS Screen of the MIPE 4.0 Collection Against Ewings Sarcoma (EW8) (AID 1259255); further: nearly all actives have a fitted effect of over 35% in size; further: potency means the concentration at half of the fitted maximal effect;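 on viability: 100% = DMSO-treated cells and 0% = medium-only wells without cells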
# In short: as §2
# [11] = qHTS profiling of the MIPE4 collection as inhibitors of Plasmodium falciparum (DD2) proliferation (Rep 2) (AID 743346; call rule not given here); conditions: P. falciparum Dd2 in erythrocytes, SYBR Green DNA, 72 h; at 28.5 µM unless noted
# In short: as §1
SMILES,"parasite growth, % of DMSO control [1] [%]","parasite growth remaining, % of DMSO control (lower = more inhibition) [2] [%]","growth, % of control [3] [%]","cell viability, % of control (lower = more cytotoxic) [4] [%]",viability (% of control) [5] [%],Potency [6],Potency [7],Potency [8],Potency [9],Potency [10],"parasite growth, % of control (lower = inhibition) [11] [%]"
CCOC(=O)C1=C(C)NC(=S)NC1c1cccc(O)c1 (centres undefined),90.7,93.6,39,48.9,19.3,inactive,inactive,0.264 µM (active),0.105 µM (active),0.0935 µM (active),
CC[C@]12C=CCN3CC[C@@]4(c5cc([C@@]6(C(=O)OC)C[C@H]7C[C@@H](C(C)(F)F)CN(Cc8c6[nH]c6ccccc86)C7)c(OC)cc5N(C)[C@H]4[C@@](O)(C(=O)OC)[C@H]1OC(C)=O)[C@@H]32,17,,16.3,8.97,9.46,inactive,inactive,0.0105 µM (active),0.0187 µM (active),0.0053 µM (active),24.8
Nc1nc2c(c(=O)[nH]1)N(C=O)[C@H](CNc1ccc(C(=O)N[C@@H](CCC(=O)O)C(=O)O)cc1)CN2,106,,103,118,92.1,inactive,inactive,inactive,inactive,inactive,86.2
O=C(Nc1ccc(Oc2ccnc3[nH]ccc23)c(F)c1)c1cccn(-c2ccc(F)cc2)c1=O,35.8,,,83,87.2,inactive,inactive,inactive,inactive,inactive,29.2
CCCCCCCCCCCCc1ccc(S(=O)(=O)Nc2nncs2)cc1,79.3,,117,86,105,inactive,inactive,inactive,inactive,inactive,80.6
N#CC(=C(N)Sc1ccc(N)cc1)c1ccccc1C(F)(F)F,24.4,,7.78,7.44,57.2,inactive,inactive,5.9 µM (active),10.5 µM (active),3.32 µM (active),33.9
Nc1ccc(C(=O)Nc2cccc(-c3nc(N4CCOCC4)c4oc5ncccc5c4n3)c2)cn1,6.14,,,15.1,4.11,inactive,inactive,18.7 µM (active),16.6 µM (active),18.7 µM (active),9.55
N#Cc1c(C2CCNCC2)cc(-c2c(O)cccc2OCC2CC2)nc1N,,12.3,5.66,7.25,5.17,inactive,inactive,14.8 µM (active),10.5 µM (active),14.8 µM (active),15.7
CC(=O)N1CCN(c2ccc(OCc3nn(C)c(C)c3-c3cccc4c(CCCOc5cccc6ccccc56)c(C(=O)O)n(Cc5cccnc5)c34)cc2)CC1,5.7,,2.86,36.4,2.28,inactive,inactive,0.332 µM (active),1.18 µM (active),3.72 µM (active),10.7
c1coc(CNc2ncnc3nc[nH]c23)c1,,26.3,,90.9,102,inactive,inactive,inactive,inactive,inactive,
CO[C@@H]1[C@@H](O)[C@H](O)[C@@H](n2c3c(Cl)cccc3c3c4c(c5c6cccc(Cl)c6[nH]c5c32)C(=O)NC4=O)O[C@@H]1CO,7.5,,8.64,12.9,5.01,inactive,inactive,0.105 µM (active),0.0935 µM (active),0.105 µM (active),8.26
FC(F)c1nc2ccccc2n1-c1nc(N2CCOCC2)nc(N2CCOCC2)n1,,7.94,3.1,9.88,37.8,inactive,inactive,0.235 µM (active),0.59 µM (active),3.72 µM (active),8.19
C=CC(=O)Nc1ccc2ncnc(Nc3ccc(OCc4cccc(F)c4)c(Cl)c3)c2c1,6.97,19.9,5.29,13,2.97,inactive,inactive,0.148 µM (active),1.18 µM (active),2.09 µM (active),
O=C(Nc1cc2cc[nH]c2cn1)c1ccccc1,76.5,,75.4,13.5,8.25,4.69 µM (active),5.26 µM (active),13.2 µM (active),13.2 µM (active),14.8 µM (active),39.2
Cc1onc(-c2ccccc2)c1C(=O)N[C@@H]1C(=O)N2[C@@H](C(=O)O)C(C)(C)S[C@@H]12,,99.9,,73.2,120,inactive,inactive,inactive,inactive,inactive,
COc1cccc2c1C(=O)c1c(O)c3c(c(O)c1C2=O)C[C@@](O)(C(=O)CO)C[C@@H]3O[C@H]1C[C@H](N)[C@H](OC2CCCCO2)[C@H](C)O1 (some centres undefined),,7.89,,5.53,1.87,inactive,inactive,1.18 µM (active),0.662 µM (active),0.166 µM (active),7.8
COc1ccc(C(C)=O)c(O)c1,86.4,98.8,95.8,146,35.9,inactive,inactive,inactive,inactive,inactive,
C[C@H](O)[C@@H]1C(=O)N2C(C(=O)O)=C(S[C@@H]3CN[C@H](CNS(N)(=O)=O)C3)[C@@H](C)[C@@H]12,107,,87.8,119,112,inactive,inactive,inactive,inactive,inactive,82.6
CCC(C(=O)O)C1CCC(C)C(C(C)C(O)C(C)C(=O)C(CC)C2OC3(C=CC(O)[C@@]4(CC[C@](C)(C5CC[C@@](O)(CC)C(C)O5)O4)O3)C(C)CC2C)O1 (some centres undefined),9.07,6.02,16.9,16,12.3,inactive,inactive,1.18 µM (active),1.48 µM (active),0.833 µM (active),

SMILES,"parasite growth, % of DMSO control [1] [%]","parasite growth remaining, % of DMSO control (lower = more inhibition) [2] [%]","growth, % of control [3] [%]","cell viability, % of control (lower = more cytotoxic) [4] [%]",viability (% of control) [5] [%],Potency [6],Potency [7],Potency [8],Potency [9],Potency [10],"parasite growth, % of control (lower = inhibition) [11] [%]"
C=CC(=O)Nc1cccc(Nc2nc(NC3CCC(N(C)C)CC3)nc3c2ncn3C(C)C)c1 (centres undefined),,15.3,,5.58,2.19,inactive,inactive,0.0148 µM (active),0.469 µM (active),0.526 µM (active),35.4
N#Cc1cc(NC(=O)Nc2nnc(-c3ccncc3)s2)ccc1-c1cn[nH]c1,45.1,,,92.3,111,inactive,inactive,inactive,inactive,inactive,74.6
COc1cc(C(=O)NC2CCN(C)CC2)ccc1Nc1ncc2c(n1)N(C1CCCC1)CCC(=O)N2C(C)C,5.76,,6.9,6.24,2.49,inactive,inactive,2.35 µM (active),2.09 µM (active),2.09 µM (active),
C=C1C(=O)O[C@H]2[C@@H]1CCC(C)=CCC[C@@]1(C)O[C@@H]21,39.5,,31.2,2.53,2.31,inactive,inactive,20.9 µM (active),10.5 µM (active),9.35 µM (active),37.7
CC[C@H]1OC(=O)[C@H](C)[C@@H](O[C@H]2C[C@@](C)(OC)[C@@H](O)[C@H](C)O2)[C@H](C)[C@@H](O[C@@H]2O[C@H](C)C[C@H](N(C)C)[C@@H]2O)[C@](C)(OC)C[C@@H](C)C(=O)[C@H](C)[C@@H](O)[C@]1(C)O,46.8,,51.5,99.8,108,inactive,inactive,inactive,inactive,inactive,66.9
O=C(c1ccc(F)cc1)N1CCC[C@H](c2nc(-c3ccc(F)cc3)no2)C1,74.1,94.6,82.2,93.8,111,inactive,inactive,inactive,inactive,inactive,
C=C(C)[C@@H]1CC[C@]2(C(=O)O)CC[C@]3(C)[C@H](CC[C@@H]4[C@@]5(C)CC[C@H](O)C(C)(C)[C@@H]5CC[C@]43C)[C@@H]12,,20.6,,61.6,85.4,inactive,inactive,inactive,inactive,inactive,
C[C@]12C=CC(=O)N[C@@H]1CC[C@H]1[C@H]3CC[C@@H](C(=O)Nc4cc(C(F)(F)F)ccc4C(F)(F)F)[C@@]3(C)CC[C@@H]12,,9.12,26.4,58.7,93,inactive,inactive,inactive,inactive,inactive,23.9
O=c1c(O)c(-c2ccc(O)c(O)c2)oc2cc(O)ccc12,5.73,8.33,8.07,9.57,2.16,inactive,inactive,14.8 µM (active),18.7 µM (active),16.6 µM (active),
CC(C)(O)[C@H]1CC[C@@](C)([C@H]2[C@@H](O)C[C@@]3(C)[C@@H]4C[C@H](O[C@@H]5O[C@H](CO)[C@@H](O)[C@H](O)[C@@H]5O)[C@H]5C(C)(C)[C@@H](O[C@@H]6OC[C@@H](O)[C@H](O)[C@@H]6O)CC[C@@]56C[C@@]46CC[C@]23C)O1,90.6,,81.9,1050,112,inactive,inactive,10.5 µM (active),8.33 µM (active),inactive,
CCn1c(=O)c2c(nc(C=Cc3ccc(OC)c(OC)c3)n2C)n(CC)c1=O,37.9,83.4,47.9,193,99.5,inactive,inactive,inactive,inactive,inactive,
C#Cc1cccc(Nc2ncnc3cc(OCCOC)c(OCCO)cc23)c1,6.81,,,38.2,12.5,inactive,inactive,0.935 µM (active),18.7 µM (active),9.35 µM (active),18.2
Cc1ncc(-c2ccnc(Nc3ccc(S(C)(=O)=O)cc3)n2)n1C(C)C,6.84,19.3,7.75,6.27,4.48,inactive,inactive,4.69 µM (active),2.64 µM (active),4.69 µM (active),
Cc1cc(C(=O)NOCCO)c(Nc2ccc(I)cc2F)n(C)c1=O,51.4,,66.5,7.2,30.2,inactive,inactive,inactive,inactive,inactive,84.7
Cn1cc(CNCC2CCN(c3ncc(C(=O)NO)cn3)CC2)c2ccccc21,4.76,,7.88,12.7,4.24,inactive,inactive,0.0332 µM (active),0.0332 µM (active),0.0332 µM (active),8.03
N=c1ccn2c(n1)O[C@H]1[C@@H](O)[C@@H](CO)O[C@H]12,82.9,,73.8,70.9,11.2,inactive,inactive,0.332 µM (active),0.662 µM (active),1.05 µM (active),
O=C(Nc1cccc(Nc2ncc(Br)c(NCCc3cnc[nH]3)n2)c1)N1CCCC1,7.42,,,15.3,2.84,inactive,inactive,7.43 µM (active),6.62 µM (active),0.235 µM (active),17.4
CCS(=O)(=O)Nc1ccc2[nH]c(O)c(C(=Nc3ccc(CN4CCCCC4)cc3)c3ccccc3)c2c1,6.54,7.14,4.28,2.51,7.15,inactive,inactive,0.662 µM (active),,0.0833 µM (active),13.8
